# Reference: PubChem BioAssay AID1159580 (chemical genetic matrix, 2015)
# The campaign covered roughly 5,500 compounds. About 2,000 (36%) were called active. About 18% were inconclusive and are not listed. The list shows a part of the results. A number with no mark means an inactive call. No stated cut-off is given here; in the data, active means normalized growth mostly below about 0.91 (no sharp cut-off); inconclusive means no clear call, values can overlap the other calls; inactive means mostly above about 0.92.
# Assay: chemical genetic growth profiling, strain panel (AID 1159580);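 further: tested at 20 µM; growth read once vehicle control cultures reached saturation at 30 °C; 1 = growth at the plate median or of vehicle wells; lower values mean less growth of the strain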
# Settings: S. cerevisiae deletion strains, growth OD
# [1] = locus YAL021C, strain ccr4, active compounds read low
# [2] = locus YAL026C, strain drs2, active compounds read low
# [3] = locus YAL030W, strain snc1, active compounds read low
# [4] = locus YBL061C, strain skt5, active compounds read low
# [5] = locus YBR009C, strain hhf1, active compounds read low
# [6] = locus YBR023C, strain chs3, active compounds read low
# [7] = locus YBR171W, strain sec66, active compounds read low
# [8] = locus YBR231C, strain swc5, active compounds read low
# [9] = locus YBR279W, strain paf1, active compounds read low
# [10] = locus YCL011C, strain gbp2, active compounds read low
# [11] = locus YCL016C, strain dcc1, active compounds read low
# [12] = locus YCL069W, strain vba3, active compounds read low
# [13] = locus YCR088W, strain abp1, active compounds read low
# [14] = locus YDL005C, strain med2, active compounds read low
# [15] = locus YDL040C, strain nat1, active compounds read low
# [16] = locus YDR001C, strain nth1, active compounds read low
# [17] = locus YDR069C, strain doa4, active compounds read low
# [18] = locus YDR137W, strain rgp1, active compounds read low
# [19] = locus YDR159W, strain sac3, active compounds read low
# [20] = locus YDR297W, strain sur2, active compounds read low
# [21] = locus YDR334W, strain swr1, active compounds read low
# [22] = locus YDR335W, strain msn5, active compounds read low
# [23] = locus YDR392W, strain spt3, active compounds read low
# [24] = locus YEL003W, strain gim4, active compounds read low
# [25] = locus YEL037C, strain rad23, active compounds read low
# [26] = locus YEL061C, strain CIN8 (second series), active compounds read low
# [27] = locus YER015W, strain faa2, active compounds read low
# [28] = locus YER016W, strain bim1, active compounds read low
# [29] = locus YER111C, strain swi4, active compounds read low
# [30] = locus YER155C, strain BEM2 (second series), active compounds read low
# [31] = locus YFR010W, strain ubp6, active compounds read low
# [32] = locus YGL167C, strain pmr1, active compounds read low
# [33] = locus YGL173C, strain kem1, active compounds read low
# [34] = locus YGL227W, strain vid30, active compounds read low
# [35] = locus YGL240W, strain doc1, active compounds read low
# [36] = locus YGL253W, strain hxk2, active compounds read low
# [37] = locus YHR013C, strain ard1, active compounds read low
# [38] = locus YHR027C, strain rpn1, active compounds read low
# [39] = locus YHR142W, strain chs7, active compounds read low
# [40] = locus YJL092W, strain hpr5, active compounds read low
# [41] = locus YJL095W, strain BCK1 (second series), active compounds read low
# [42] = locus YJL115W, strain asf1, active compounds read low
# [43] = locus YJL129C, strain trk1, active compounds read low
# [44] = locus YJL154C, strain vps35, active compounds read low
# [45] = locus YJL164C, strain tpk1, active compounds read low
# [46] = locus YJL166W, strain qcr8, active compounds read low
# [47] = locus YJL187C, strain SWE1, active compounds read low
# [48] = locus YKL160W, strain elf1, active compounds read low
# [49] = locus YKR026C, strain gcn3, active compounds read low
# [50] = locus YKR091W, strain srl3, active compounds read low
# [51] = locus YLL001W, strain dnm1, active compounds read low
# [52] = locus YLL026W, active compounds read low
# [53] = locus YLL041C, strain sdh2, active compounds read low
# [54] = locus YLR027C, strain aat2, active compounds read low
# [55] = locus YLR221C, strain rsa3, active compounds read low
# [56] = locus YLR258W, strain gsy2, active compounds read low
# [57] = locus YLR262C, strain YPT6 (second series), active compounds read low
# [58] = locus YLR320W, strain mms22, active compounds read low
# [59] = locus YLR342W, strain FKS1, active compounds read low
# [60] = locus YLR357W, strain rsc2, active compounds read low
# [61] = locus YLR370C, strain arc18, active compounds read low
# [62] = locus YLR384C, strain iki3, active compounds read low
# [63] = locus YML120C, strain ndi1, active compounds read low
# [64] = locus YMR058W, strain fet3, active compounds read low
# [65] = locus YMR125W, strain sto1, active compounds read low
# [66] = locus YMR129W, active compounds read low
# [67] = locus YMR205C, strain PFK2, active compounds read low
# [68] = locus YMR231W, strain pep5, active compounds read low
# [69] = locus YNL071W, strain lat1, active compounds read low
# [70] = locus YNL209W, strain ssb2, active compounds read low
# [71] = locus YNL248C, strain rpa49, active compounds read low
# [72] = locus YNL322C, strain KRE1 (second series), active compounds read low
# [73] = locus YNR049C, strain mso1, active compounds read low
# [74] = locus YOR001W, strain rrp6, active compounds read low
# [75] = locus YOR070C, strain gyp1, active compounds read low
# [76] = locus YOR080W, strain dia2, active compounds read low
# [77] = locus YOR083W, strain WHI5, active compounds read low
# [78] = locus YOR106W, strain vam3, active compounds read low
# [79] = locus YOR265W, strain rbl2, active compounds read low
# [80] = locus YOR270C, strain vph1, active compounds read low
# [81] = locus YOR290C, strain snf2, active compounds read low
# [82] = locus YPL051W, strain arl3, active compounds read low
# [83] = locus YPL078C, strain atp4, active compounds read low
# [84] = locus YPL106C, strain sse1, active compounds read low
# [85] = locus YPL240C, strain hsp82, active compounds read low
smiles,measurement,setting,value
CC(=O)Oc1c2c(c3c(c1CC=C(C)C)O[C@]14C(=C[C@@H]5CC1C(C)(C)OC4(C/C=C(\C)C(=O)O)C5=O)C3=O)OC(C)(CCC=C(C)C)C=C2 (stereo partly drawn),normalized growth,[1],1
same,normalized growth,[2],0.979
same,normalized growth,[3],0.976
same,normalized growth,[4],0.949
same,normalized growth,[5],0.958
same,normalized growth,[6],0.964
same,normalized growth,[7],0.974
same,normalized growth,[8],0.94
same,normalized growth,[9],0.961
same,normalized growth,[10],0.988
same,normalized growth,[11],0.987
same,normalized growth,"locus YCL061C, strain MRC1, active compounds read low",0.98
same,normalized growth,[12],0.984
same,normalized growth,[13],0.985
same,normalized growth,[14],0.968
same,normalized growth,[15],0.977
same,normalized growth,[16],0.985
same,normalized growth,[17],0.977
same,normalized growth,[18],0.775 (active)
same,normalized growth,[19],0.87
same,normalized growth,"locus YDR195W, strain ref2",1.01
same,normalized growth,[20],0.959
same,normalized growth,[21],0.976
same,normalized growth,[22],0.997
same,normalized growth,[23],0.547 (active)
same,normalized growth,[24],0.96
same,normalized growth,[25],0.995
same,normalized growth,[26],0.984
same,normalized growth,[27],0.973
same,normalized growth,[28],0.971
same,normalized growth,[29],0.981
same,normalized growth,[30],0.922
same,normalized growth,[31],0.973
same,normalized growth,[32],0.973
same,normalized growth,[33],0.939
same,normalized growth,[34],0.981
same,normalized growth,[35],0.951
same,normalized growth,[36],0.967
same,normalized growth,[37],0.875
same,normalized growth,[38],0.98
same,normalized growth,[39],0.991
same,normalized growth,[40],0.988
same,normalized growth,[41],0.971
same,normalized growth,[42],0.982
same,normalized growth,[43],0.89
same,normalized growth,[44],0.992
same,normalized growth,[45],0.986
same,normalized growth,[46],0.937
same,normalized growth,[47],0.972
same,normalized growth,[48],0.957
same,normalized growth,[49],0.983
same,normalized growth,[50],0.984
same,normalized growth,[51],0.945
same,normalized growth,[52],0.968
same,normalized growth,[53],0.983
same,normalized growth,[54],0.948
same,normalized growth,[55],0.947
same,normalized growth,[56],0.994
same,normalized growth,[57],0.874
same,normalized growth,[58],0.899
same,normalized growth,[59],0.963
same,normalized growth,[60],1.01
same,normalized growth,[61],0.958
same,normalized growth,[62],0.964
same,normalized growth,[63],0.985
same,normalized growth,[64],0.991
same,normalized growth,[65],0.992
same,normalized growth,[66],0.97
same,normalized growth,[67],0.878
same,normalized growth,[68],0.984
same,normalized growth,[69],0.878 (active)
same,normalized growth,[70],0.982
same,normalized growth,[71],0.973
same,normalized growth,[72],1
same,normalized growth,[73],0.982
same,normalized growth,[74],0.915
same,normalized growth,[75],0.957
same,normalized growth,[76],0.979
same,normalized growth,[77],0.99
same,normalized growth,[78],0.98
same,normalized growth,[79],0.979
same,normalized growth,[80],0.808
same,normalized growth,[81],0.989
same,normalized growth,[82],0.914 (active)
same,normalized growth,[83],1.01
same,normalized growth,[84],0.984
same,normalized growth,[85],0.984
CC(=O)Oc1c2c(c(CC=C(C)C)c3c1C(=O)C1=C[C@@H]4CC5C(C)(C)OC(C/C=C(\C)C(=O)O)(C4=O)[C@@]15O3)OC(C)(CCC=C(C)C)C=C2 (stereo partly drawn),normalized growth,[1],0.99
same,normalized growth,[2],0.986
same,normalized growth,[3],0.977
same,normalized growth,[4],0.984
same,normalized growth,[5],0.948
same,normalized growth,[6],0.962
same,normalized growth,[7],0.989
same,normalized growth,[8],0.953
same,normalized growth,[9],0.975
same,normalized growth,[10],0.98
same,normalized growth,[11],0.97
same,normalized growth,[12],0.991
same,normalized growth,[13],0.972
same,normalized growth,[14],0.977
same,normalized growth,[15],0.978
same,normalized growth,[16],0.988
same,normalized growth,[17],0.933
same,normalized growth,[18],0.551 (active)
same,normalized growth,[19],0.975
same,normalized growth,"locus YDR195W, strain ref2",1.11
same,normalized growth,[20],0.969
same,normalized growth,[21],0.976
same,normalized growth,[22],0.994
same,normalized growth,[23],0.695 (active)
same,normalized growth,[24],0.978
same,normalized growth,[25],0.99
same,normalized growth,[26],1
same,normalized growth,[27],0.989
same,normalized growth,[28],0.971
same,normalized growth,[29],0.99
same,normalized growth,[30],0.96
same,normalized growth,[31],0.938
same,normalized growth,[32],0.982
same,normalized growth,[33],0.97
same,normalized growth,[34],1
same,normalized growth,[35],0.983
same,normalized growth,[36],0.989
same,normalized growth,[37],0.894
same,normalized growth,[38],0.984
same,normalized growth,[39],0.939
same,normalized growth,[40],0.975
same,normalized growth,[41],0.944
same,normalized growth,[42],1.01
same,normalized growth,[43],0.76 (active)
same,normalized growth,[44],0.996
same,normalized growth,[45],0.951
same,normalized growth,[46],0.984
same,normalized growth,[47],0.974
same,normalized growth,[48],0.962
same,normalized growth,[49],0.983
same,normalized growth,[50],0.978
same,normalized growth,[51],0.979
same,normalized growth,[52],1
same,normalized growth,[53],0.994
same,normalized growth,[54],0.977
same,normalized growth,[55],0.969
same,normalized growth,[56],0.979
same,normalized growth,[57],0.543 (active)
same,normalized growth,[58],0.806 (active)
same,normalized growth,[59],0.963
same,normalized growth,[60],1.05
same,normalized growth,[61],0.946
same,normalized growth,[62],0.981
same,normalized growth,[63],0.996
same,normalized growth,[64],0.982
same,normalized growth,[65],0.993
same,normalized growth,[66],0.975
same,normalized growth,[67],0.812 (active)
same,normalized growth,[68],0.987
same,normalized growth,[69],0.797 (active)
same,normalized growth,[70],0.977
same,normalized growth,[71],0.983
same,normalized growth,[72],1.01
same,normalized growth,[73],0.984
same,normalized growth,[74],0.988
same,normalized growth,[75],0.971
same,normalized growth,[76],0.994
same,normalized growth,[77],0.953
same,normalized growth,[78],0.931
same,normalized growth,[79],0.962
same,normalized growth,[80],0.653 (active)
same,normalized growth,[81],0.96
same,normalized growth,[82],0.931
same,normalized growth,[83],0.967
same,normalized growth,[84],1.02
same,normalized growth,[85],0.978
